40 compounds from PubChem BioAssay (NCI) can be followed below.

Several values for one entry are separate records, joined by “and”; a condition that tells them apart may be missing. Equal values may be shown once. The panel holds about 83,000 compounds, 20% with a hit somewhere; the sample as a whole holds those more often.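 For each line, cells grew in 96-well plates with the test compound present at a single concentration for 48 hours.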 Values without a mark were called inactive. Activity calls are given as the source filed them. How the source made its calls: active means growth percent below 10; inactive means the rest.

The test system of the experiment is MDA-MB-468 breast. Briefly: NCI-60 one-dose screen, 48 h (100 = growth as untreated, 0 = no growth, -100 = all killed). The settings on record: 10 µM unless noted.
Take `CCOC(=O)c1sc2ncnc(Nc3ccc(NC(=O)Nc4ccc(Cl)cc4)cc3)c2c1C`: the growth was 68.9%. Take `Cc1ccc(C(c2c(O)c3cc(Br)ccc3[nH]c2=O)c2c(O)c3cc(Br)ccc3[nH]c2=O)cc1`: the growth was 94.7%. With `NC[C@@H]1O[C@H](O[C@@H]2[C@@H](CO)OC(O[C@@H]3[C@@H](O)[C@H](N)C[C@H](N)[C@H]3OC3O[C@H](CN)[C@@H](O)[C@H](O)[C@H]3N)[C@@H]2O)[C@H](N)[C@@H](O)[C@@H]1O` (stereo not given in full), the growth is 110%. With `CNC(=O)c1cc(Oc2ccc3c(c2)sc2nc(-c4ccc(NC(C)=O)cc4)cn23)ccn1` the figure was 86.3%.

As for `NC(N)=N/N=C(\c1ccccc1)C(O)c1ccccc1` (stereo not given), the growth was 99.8%. With `Clc1ccccc1-c1cnn2cc(-c3ccccc3)cnc12` the figure was 90.8%. The value for `CCOC(=O)CCC[P+](c1ccccc1)(c1ccccc1)c1ccccc1` was 6.56% (active); that for `COc1cnc2c(c1)C(=O)c1c-2n(CCCN2CCCC2)c(=O)c2cc([N+](=O)[O-])ccc12` was -41.1% (active); that for `c1csc(-c2cn3nc(-c4c[nH]c5ccccc45)sc3n2)c1` was 19.4%. For `COc1ccc(-c2c[nH]c(C(=O)O)c2-c2cc(OC)c3c(c2OC)OCO3)cc1`, the growth is 103%. In the case of `CN1CCN(CC(=O)Nc2nc3c(s2)Nc2cc(Cl)c(Cl)cc2NC3=O)CC1`, the growth is 114%.

For `COc1ccc(-c2cc(-c3ccccc3)nc(SCCCCCC(=O)NO)n2)cc1`, the growth was 64.8%. As for `COc1ccc(Cc2cnc(NC(=O)c3sc4ccccc4c3Cl)s2)cc1`, the growth is 23.5%. Consider `CCOC(=O)c1cc2c(n1Cc1cccc(OC)c1)-c1oncc1CCC2`, for which the growth is 11.9%. `O=Cc1ccc(O)c2ncccc12`: the growth was 27.4%. On to `CC(C)(C)[Si](C)(C)OCC1OC(n2cnc3c(N)ncnc32)CC1OS(C)(=O)=O` (stereo not given), for which the growth is 99.7%. With `CC(=O)Oc1ccc(C2=Cc3ccc(OC(C)=O)cc3OC2C)cc1` (stereo not given) the figure was 56.5%; with `CC1=C([Se]CC(OC(=O)CC[Se]c2ccccc2)C(=O)NCCCCCC(=O)OCc2ccccc2)C(=O)c2ccccc2C1=O` (stereo not given), -7.59% (active); with `O=C(Cn1cc(CN2C(=O)c3ccccc3S2(=O)=O)nn1)Nc1cccc(Cl)c1`, 101%.

For `NC(=S)N/N=C(\c1ccc(Br)cc1)C1CC1`, the growth is 20% and 19%.

On to `Nc1ccc(Br)cn1`, for which the growth is 93.6%. As for `COc1ccc(C(c2cc(OC)c(OC)c(OC)c2)N2CCCCC2)cc1` (stereo not given), the growth is 9.32% (active).

Regarding `O=C1/C(=C/c2ccc(Oc3ccccc3)cc2)N=C(c2ccccc2)N1CCc1cccs1`, the growth is 108%.

For the compound `COc1cc(C(=O)OCCCCCCCCCCC[P+](c2ccccc2)(c2ccccc2)c2ccccc2)ccc1O`, the growth is -27.7% (active). As to `Cn1cc(-c2csc(-c3cn(C)c4ncccc34)n2)c2cc(F)cnc21`, the growth was -10.1% (active). Turning to `COc1ccc(Cc2cc(-c3ccccc3)nn(Cc3ccccc3)c2=O)cc1OC`, the growth was 42.9%.

As to `COc1ccc2oc3c4[nH]c5ccccc5c4c4c(c3c2c1)C(=O)N(O)C4=O`, the growth was 104%. On to `CCn1c(-c2cc3c([nH]c4ccccc43)c(-c3cccc(O)c3)n2)n[nH]c1=S`, for which the growth is 16.1%. On to `C[C@@H]1CN(Cc2ccc(/C=C/c3n[nH]c4ccc5nc(-c6cn[nH]c6C(F)(F)F)c6c(c5c34)CCCC6)cc2)C[C@H](C)O1`, for which the growth was 76.9%. With `NC(=S)N/N=C/c1ccc(Cl)s1`, the growth was 98.8%.

`O=c1c(Br)ccc(Br)cc1Br`: the growth is -65.9% (active). For `COC(=O)c1c2c(c[n+]([O-])c1C)C(=O)C=CC2=O`, the growth is -17.2% (active). Consider `O=C(Nc1cccc(-n2cc(-c3ccncc3)c(-c3cc(O)cc(Cl)c3)n2)c1)Nc1ccc(Cl)c(C(F)(F)F)c1`, for which the growth is 5.22% (active). As to `CC(=O)CC(=O)c1ccccc1.[Cu+2]`, the growth is 96.7%. Take `O=C(Cn1c2ccccc2c2ccncc21)N/N=C\c1ccc2ccccc2c1`: the growth was 19.7%. For the compound `COc1cccc(/C=N/N=C(N)N)c1`, the growth was 90%. `COc1cccc(-c2nc3sccn3c2-c2ccnc(NCCCNS(=O)(=O)c3ccc(C(F)(F)F)cc3)c2)c1`: the growth was 42.5%.

As to `Nc1nn(C(=O)Nc2ccc(Cc3ccccc3)cc2)c2ccc(Cl)cc12`, the growth was 72.3%. For the compound `COc1cc2c(=O)n(CCCN(C)C)c3c4cc5c(cc4ccc3c2cc1OC)OCO5`, the growth was 57.7%. With `CNC(=O)c1cc(Oc2ccc3nc(NC(=O)Nc4ccc(Cl)c(Cl)c4)sc3c2)ccn1` the figure was 68.3%.
